Measured values from PubChem BioAssay AID504321 (NMMLSC, 2011).

Test: MEP2-GFP expression modulation in yeast, confirmation, flow cytometry, third cherry pick, S. cerevisiae (AID 504321);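 further: median per-cell GFP fluorescence by flow cytometry across all yeast cells; ratio of sample to DMSO median GFP so 100% equals the DMSO level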
Details: S. cerevisiae MEP2-GFP strain, 3 h, at 10 µM, hits give high values;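 active means GFP response vs DMSO above 150% with enough events counted; inconclusive means fewer than 70 events counted for a yeast strain; inactive means the rest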

GFP response vs DMSO, inactive:
Nc1ncnc(Nc2cc(Cl)cc(Cl)c2)c1[N+](=O)[O-] 108%, COc1ccccc1-c1cc(C(F)(F)F)nc(S(C)(=O)=O)n1 142%, COc1ccc(OC)c(N/C(C)=C/C(=O)c2ccccc2)c1 114%, Nc1nc(NCCOCCO)nc(Nc2cccc(F)c2)c1[N+](=O)[O-] 108%, CCC(C)Nc1nc(N)c([N+](=O)[O-])c(Nc2cc(OC)ccc2OC)n1 (stereo not given) 114%, COC(=O)COc1c(Cl)cc(Cl)c2ccc(C)nc12 118%, C[n+]1cccc2c(Br)ccc([O-])c21 114%, Oc1ccc(Cl)c2cccnc12 101%, COc1ccc(N/C=C/C(=O)c2ccc(Cl)cc2)cc1 116%, N#Cc1c(N)nc(N)nc1Nc1ccc(Br)cc1 110%, Cc1ccc(C)c(Nc2ncnc(N)c2[N+](=O)[O-])c1 108%, Cc1cc(C)c(NC(=O)CC(=O)c2ccccc2)c(Cl)c1 105%, CC(C)Nc1ncnc2ccc(Br)cc12 112%, CCCC(=O)Nn1cnc2c(c1=O)C1(CCCCC1)Cc1ccccc1-2 105%, COc1ccc(NC(=O)ON=C2c3ccccc3-c3ccccc32)cc1 105%, COc1ccccc1Nc1nc(NCC(C)C)nc(N)c1[N+](=O)[O-] 114%, OCCN1CCN(c2ncnc3ccc(Br)cc23)CC1 112%, Cc1ccc(Nc2nc(N)[nH]c(=O)c2N=O)cc1 108%, CN1CCN(C(=O)c2cc(COc3ccc(F)cc3Cl)on2)CC1c1ccccc1 (stereo not given) 101%, O=C(Nc1ccccc1)O/N=C1\CCCCC1c1ccc([N+](=O)[O-])cc1[N+](=O)[O-] (stereo not given) 105%
